Sampled rows, rich in hits. Any-hit rate of the full collection: about 8.7%.
JMJD2A Tudor inh: inhibitors of human JMJD2A Tudor domain; O75164; AlphaScreen JMJD2A-Tudor / H3K4me3 peptide binding; Potency, µM (highest dose often 114 µM), inactives show top-dose activity change, negative = inhibition, most hits filed as inhibitors; 390,000 compounds, 4.4% hits; AID 504339; further: on the % scale 0 is the no-effect control and ±100 the full control effect; nearly all actives have a fitted effect of over 50% in size
12-LOX inh: blocks human arachidonate 12S-lipoxygenase; 580,000 compounds, 1.1% hits; Potency, µM (highest dose often 108 µM), without a hit: at the highest dose activity change, negative = inhibition, most hits filed as inhibitors; P18054; AID 1671190; purified 12hLO, xylenol orange hydroperoxide absorbance; further: on the % scale 0 is the no-effect control and ±100 the full control effect
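Purified human 12hLO at 150 nM in 25 mM Hepes, 0.01% Triton X-100, pH 7.0, preincubated 15 min at room temperature with compound. Reaction started with 40 uM arachidonic acid, 30 min at room temperature. Hydroperoxide measured by Fe-xylenol orange, 573/405 nm absorbance ratio.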
G9a block: inhibitors of human histone lysine methyltransferase G9a | Potency, µM (highest dose often 102 µM), for the others: top-dose activity, negative = inhibition, hits mostly inhibitors | G9a H3K9 monomethylation, AlphaScreen, 2 h | AID 504332 | 350,000 compounds, 8.8% hits | Q96KQ7; further: on the % scale 0 is the no-effect control and ±100 the full control effect; nearly all actives have a fitted effect of over 75% in size
Target sequence (Q96KQ7 913-1193 limits assumed): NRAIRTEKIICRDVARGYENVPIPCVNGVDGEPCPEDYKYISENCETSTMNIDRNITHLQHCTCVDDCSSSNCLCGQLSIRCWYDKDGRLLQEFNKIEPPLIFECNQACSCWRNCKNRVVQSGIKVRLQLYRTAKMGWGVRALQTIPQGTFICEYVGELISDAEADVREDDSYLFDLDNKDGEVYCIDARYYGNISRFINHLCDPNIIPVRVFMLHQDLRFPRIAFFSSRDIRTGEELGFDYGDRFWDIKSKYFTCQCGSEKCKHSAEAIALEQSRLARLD
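Signal arises when biotinylated H3K9 peptide, once monomethylated, bridges streptavidin donor and antibody-captured acceptor beads. Enzyme at 20 nM was preincubated 15 min with test compounds; peptide 500 nM and SAM 20 uM then reacted for 2 h.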
BAZ2B block: BAZ2B (human) inhibition; 360,000 compounds, 4.4% hits; AlphaScreen BAZ2B-H3K14Ac peptide displacement; Potency, µM (top dose mostly 114 µM), for inactives: top-dose activity change, negative = inhibition, usual class: inhibitors; Q9UIF8; AID 504333; further: on the % scale 0 is the no-effect control and ±100 the full control effect; nearly all actives have a fitted effect of over 60% in size
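BAZ2B 50 nM plus b-H3(5-23)K14Ac 50 nM, PBS pH 7.4/0.01% Tween-20, 30 min RT; compound added (max 110 uM), 30 min RT; streptavidin donor/Ni-chelate acceptor beads 10 ug/mL final, 20 min dark; AlphaScreen read.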
HP1b binding inh: blocks HP1-beta chromodomain binding to methylated histone tails | P83916 | AlphaScreen HP1-beta / biotin-H3K9me3 peptide binding | Potency, µM (doses to about 114 µM), without a hit: at the top dose activity change, negative = inhibition, actives largely listed as inhibitors | 390,000 compounds, 0.56% hits | AID 540317; further: nearly all actives have a fitted effect of over 70% in size
Target sequence (P83916 whole entry, looked up): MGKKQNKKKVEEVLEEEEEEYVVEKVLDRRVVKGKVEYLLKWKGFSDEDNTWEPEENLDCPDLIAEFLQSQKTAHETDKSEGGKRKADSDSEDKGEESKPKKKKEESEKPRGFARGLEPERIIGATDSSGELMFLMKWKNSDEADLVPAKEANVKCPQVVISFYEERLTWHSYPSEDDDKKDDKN
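AlphaScreen: HP1-beta (50 nM) preformed 30 min with biotin-H3(1-18)K9me3 peptide (50 nM) in PBS pH 7.4, 0.01% Tween-20. Compound added for 30 min at RT, then streptavidin donor/nickel chelate acceptor beads (10 ug/mL) for 30 min.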
Sfp inh: Sfp phosphopantetheinyl transferase inhibition. 310,000 compounds, 3.5% hits. Biochemical Sfp PPTase activity, qHTS. Q9F4F7. Potency, µM, for inactives: largest response in the series, negative = inhibition, actives largely listed as inhibitors;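 further: the enzyme is Sfp with the accession as filed and its product quenches rhodamine fluorescence; 0% = enzyme reaction without inhibitor and -100% = no enzyme wells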
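Fluorescence-quenching assay with 15 nM Sfp, 5 uM rhodamine-CoA and 12.5 uM BHQ-2-labelled ybbR peptide in pH 7.6 Hepes/MgCl2 buffer. Enzyme was pre-incubated with compound for 15 min at room temperature. Rate was taken from the 30-min fluorescence change (525/598 nm).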
* hit, by the source's call; i = inactive; u = inconclusive; x = no result shown; ! = not confirmed by another sample; [ ] = another dose, or the depositor's remark. The call rests on the fitted dose curve; in most records, active means well fitted curve in the direction sought with a large enough effect; inconclusive means small, poorly fitted or top-dose-only effect, or another doubt; inactive means no such curve, though single readings can be large; an effect the other way counts as inactive or inconclusive. Potency means the concentration at half of the fitted maximal effect.

SMILES	JMJD2A Tudor inh	12-LOX inh	G9a block	BAZ2B block	HP1b binding inh	Sfp inh
O=C(NN1C(=O)C2C3C=CC(O3)C2C1=O)c1cccc(O)c1 (stereo unspecified)	-13.1%	-2.2%	7.94µM*	-2.9%	42.7%	44.7µM*
CCCCCCCCS(=O)(=O)CCCCC(=O)O	x	21.0%	x	x	x	x
Cc1ccc(N(C(=O)CCCC(=O)Nc2ccccn2)C(C(=O)NC2CCCC2)c2ccc(O)cc2)cc1C (stereo unspecified)	-20.9%	-7.0%	8.91µM*	2.6%	-5.8%	17.1%
CSc1nsc(SC)c1NC(=O)OCCc1ccccn1	-8.8%	27.7%	u	3.8%	24.9%	-20.0%
Cc1ccccc1OCC(=O)Nc1ccc2oc(-c3ccccc3C)nc2c1	x	-1.0%	x	x	x	x
N#Cc1nc(-c2cccs2)oc1N1CCN(c2ccccc2)CC1	u	20.9%	8.91µM*	u	-20.2%	15.4%
COc1ccc2oc(=O)c(C(=O)NCCc3c(C)[nH]c4ccc(OC)cc34)cc2c1	x	20.1%	x	x	x	x
COc1ccc(Nc2nc(-c3ccc4c(c3)NC(=O)CO4)cs2)cc1	u	u	44.7µM*	-26.0%	u	-11.8%
O=C(CN1CCN(c2ccc(Cl)cc2)CC1)c1ccc2c(c1)OCO2	-34.0%	-7.3%	12.1%[0.0925 µM]	u	22.3%	-22.6%
COc1ccc(F)cc1-c1ccccc1C=O	x	0.0%[12.5 µM]	x	x	x	x
COc1ccc(-c2[nH]nc3ncc(C(=O)NCC(C)C)nc23)c(C)c1	x	0.6%[176 µM]	x	x	x	x
COC(=O)C1=CN(c2ccc(OC)cc2)C=C(C(=O)OC)C1c1ccc(C)c([N+](=O)[O-])c1	u	-29.1%	-3.2%[59 µM]	-34.1%	-7.4%	10.2%
O=C(C=C1CCN(c2ncc(C(F)(F)F)cc2Cl)CC1)NNC(=O)Nc1ccccc1	-12.0%	0.0%	11.2µM*	2.7%	18.9%	7.1%
COc1cc(CNCc2ccc(C(=O)O)cc2)ccc1OCc1ccc(F)cc1	-19.9%	-10.1%	-5.0%	4.3%	19.7%	-1.9%
CC1=CC(C)(C)Nc2ccc(OC(=O)CN3C(=O)CCC3=O)cc21	-6.1%	-13.9%	9.4%[12.7 µM]	-4.6%	14.1%	-5.8%
O=C(COc1ccc(F)cc1)Nc1ccc(S(=O)(=O)N(Cc2ccccc2)c2ccccc2)cc1	-10.3%	-5.1%	35.7%[59 µM]	10.9%	77.5%	x
CCNC(=S)NNC(=O)CSc1nc2ccccc2[nH]1	-20.6%	-2.4%	44.7µM*	-27.1%	8.1%	13.0%
Cc1ccc2c(c1)c1c3n2CC(=C2C(=O)OC(C)(C)OC2=O)NC3CCC1 (stereo unspecified)	u	11.2µM*	u	u	-16.6%	-55.7%
O=C(NCc1ccccn1)c1nc(-c2cccs2)no1	-27.1%	-13.5%	28.2µM*	2.3%	11.8%	5.5%
Cc1ccc(C(c2cccnc2)n2cc(-c3cncnc3)nn2)cc1C (stereo unspecified)	x	37.8%	x	x	x	x
CN(C)S(=O)(=O)c1cccc(NC(=O)CCCC2CCCCC2)c1	6.5%	-1.9%	x	x	76.8%	x
Cc1[nH]c2c(ccc3ccccc32)c1C1C(CCN)C1(C)C (stereo unspecified)	56.2µM*	u	-43.6%[59 µM]	56.2µM*	-7.0%	-3.9%
OC(COc1ccc2c(c1)OCO2)CN1CCN(c2ccc(F)cc2)CC1 (stereo unspecified)	-10.7%	-7.0%	50.1µM*	u	31.2%	9.9%
N#Cc1ccc(C(=O)Nc2cc(S(=O)(=O)N3CCOCC3)ccc2N2CCCC2)cc1	-20.3%	37.9%	x	x	35.6%	x
COc1cccc(N2CCN(CC(=O)Nc3nnc(-c4ccccc4)s3)CC2)c1	89.1µM*	0.0%	-6.3%[59 µM]	u	-20.3%	-1.3%
